Screens deposited in PubChem BioAssay by National Center for Advancing Translational Sciences (NCATS).
TrxR1 substrate = qHTS Assay for Substrates of Mammalian Selenoprotein Thioredoxin Reductase 1 (TrxR1): qHTS; Thioredoxin reductase 1, cytoplasmic (Rattus norvegicus), O89049; purified TrxR1 substrate turnover, NADPH consumption readout; Potency, µM (highest dose often 114 µM), for the others: at the top dose activity change, negative = substrate turnover; 390,000 compounds, 0.01% hits; further: on the % scale 0 is the no-effect control and ±100 the full control effect; nearly all actives have a fitted effect of over 50% in size
Target sequence (O89049 whole entry, looked up): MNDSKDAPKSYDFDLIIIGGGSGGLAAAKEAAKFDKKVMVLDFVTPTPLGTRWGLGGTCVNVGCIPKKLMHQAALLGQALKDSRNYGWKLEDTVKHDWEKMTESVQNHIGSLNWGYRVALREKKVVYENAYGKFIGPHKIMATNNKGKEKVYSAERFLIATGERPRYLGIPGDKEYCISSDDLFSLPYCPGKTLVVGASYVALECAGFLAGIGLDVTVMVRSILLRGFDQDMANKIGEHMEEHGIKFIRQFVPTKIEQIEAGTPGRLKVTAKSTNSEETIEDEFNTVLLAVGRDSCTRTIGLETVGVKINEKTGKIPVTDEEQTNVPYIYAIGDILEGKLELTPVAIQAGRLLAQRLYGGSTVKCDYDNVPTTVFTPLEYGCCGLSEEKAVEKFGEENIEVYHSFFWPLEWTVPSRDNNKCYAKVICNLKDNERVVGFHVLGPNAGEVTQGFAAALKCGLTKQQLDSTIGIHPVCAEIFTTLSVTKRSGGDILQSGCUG
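Rat TrxR1, dispensed at 90 nM, was prereduced with 400 uM NADPH (final) for 5 min at ~22 deg C, then incubated with compound 15 min before 400 uM selenite. A first-read NADPH fluorescence drop versus no-compound background flagged substrates.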
TrxR1 inh = qHTS Assay for Inhibitors of Mammalian Selenoprotein Thioredoxin Reductase 1 (TrxR1): qHTS. AID 588453, 2011. Potency, µM (titrated, usually from 114 µM), without a hit: at the top dose activity change, negative = inhibition, usual class: inhibitors. 390,000 compounds, 1% hits. Thioredoxin reductase 1, cytoplasmic (Rattus norvegicus), O89049. recombinant rTrxR1, NADPH fluorescence consumption, selenite substrate; further: on the % scale 0 is the no-effect control and ±100 the full control effect; nearly all actives have a fitted effect of over 65% in size
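Rat TrxR1 (90 nM in the dispensed reagent) was pre-reduced with 400 uM NADPH for 5 min at room temperature, then incubated with compound for 15 min. After 400 uM selenite was added, NADPH fluorescence (Ex 340/Em 450 nm) was followed for 8 min.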
GALK inh = qHTS Assay for Inhibitors of Human Galactokinase (GALK); P51570; Purified GALK, Kinase-Glo residual ATP luminescence; Potency, µM (doses to about 57.5 µM), for inactives: top-dose activity change, negative = inhibition, hits mostly inhibitors; 270,000 compounds, 0.007% hits; AID 1868, 2009; further: on the % scale 0 is the no-effect control and ±100 the full control effect
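Quantitative HTS: GALK 5 nM, ATP 35 uM, galactose 100 uM, 1 h room temperature, then luciferase-based ATP detection.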
Nrf2 activator = qHTS of Nrf2 Activators | AREc32 ARE-luciferase reporter (MCF7-derived line), luminescence, 24 h | 410,000 compounds, 0.31% hits | Potency, µM (titrated, usually from 46.1 µM), without a hit: top-dose activation, most hits filed as activators; further: % of control where 0% means no effect; nearly all actives have a fitted effect of over 65% in size
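Nrf2 activation is followed as ARE-luciferase induction in the AREc32 line after one day of compound treatment; luminescence is read with Steady-Glo.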
A549 tox = Nrf2 qHTS screen for inhibitors: counterscreen for cytotoxicity | 390,000 compounds, 0.16% hits | AID 504648, 2011 | A549 ARE-Fluc cells, CellTiter-Fluor viability, 18-24 h | Potency, µM (top dose mostly 46 µM), for the others: top-dose activity change, negative = cytotoxicity, most hits filed as inhibitors; further: on the % scale 0 is the no-effect control and ±100 the full control effect
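A549 ARE_Fluc cells in 5% FBS OPTI-MEM were exposed to compounds in concentration-response for 18-24 h at 37 deg C. Viability was read by CellTiter-Fluor fluorescence (Ex 405/Em 525) after 30 min, before the luciferase read.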
Nrf2 block = Nrf2 qHTS screen for inhibitors. AID 504444, 2011. Potency, µM (doses to about 46 µM), for inactives: at the top dose activity change, negative = inhibition, usual class: inhibitors. 360,000 compounds, 2.1% hits. A549 ARE-Fluc reporter, luciferase luminescence, 18-24 h; further: on the % scale 0 is the no-effect control and ±100 the full control effect; nearly all actives have a fitted effect of over 60% in size
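Concentration-response testing used A549 ARE_Fluc cells at 5000 cells/well. Following an 18-24 h compound incubation, viability was read by fluorescence (Ex 405/Em 525) and luciferase output by luminescence.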
Starred values were filed as active, the others as inactive; u = inconclusive; x = not tested or not shown; [ ] = remark or other dose. Shown are actives, neighbours in structure and some others; about 3% of the full set was active somewhere. The call rests on the fitted dose curve; in most records, active means well fitted curve in the direction sought with a large enough effect; inconclusive means small, poorly fitted or top-dose-only effect, or another doubt; inactive means no such curve, though single readings can be large; an effect the other way counts as inactive or inconclusive. Potency means the concentration at half of the fitted maximal effect.

SMILES	TrxR1 substrate	TrxR1 inh	GALK inh	Nrf2 activator	A549 tox	Nrf2 block
O=C(COc1cccc(Cl)c1)N/N=C\c1cc2ccccc2nc1Cl	116%	-31%	x	0%	0%	5%
COc1cc(OC)cc(-c2c(-c3cccs3)c3cc(-c4ccc(OC)c(OC)c4)ccc3n2C)c1	32%[57.1 µM]	40%[57.1 µM]	x	1%	4%	-11%
CCO/C=N/Nc1nc(C(F)(F)F)nc2c1cnn2Cc1ccccc1	-9%	17%	4%	0%	-19%	23µM*
c1ccc(-c2nccc(-c3ccco3)n2)nc1	-2%	-19%	0%	u	-5%	u
Cc1ccc2cccc(OCC(=O)N3CC(C)CC(C)C3)c2n1 (stereo not given)	7%[57.1 µM]	19%[57.1 µM]	-3%	0%	0%	-10%
CC1(C)CC(=O)C(C2C3=C(CC(C)(C)CC3=O)Oc3c(Br)cc(Br)cc32)=C(O)C1 (stereo not given)	-4%	9%	1%	0%	u	23µM*
Cn1c(=O)c2c(nc(SCC(=O)c3ccccc3F)n2C)n(C)c1=O	x	x	1%	x	x	x
CN1C(=O)c2ccccc2Sc2ccc(NC(=O)Nc3ccccc3F)cc21	5%	4%	x	1%	-8%	21µM*
COc1ccccc1N1C(=O)C=C(Sc2nc(C)cc(C)n2)C1=O	11%[11.4 µM]	2.8µM*	1%	-1%	4%	3%
CCCN1CNc2c(c(=O)[nH]c(=S)n2CCc2cccc(Cl)c2Cl)C1	-3%	-19%	x	x	3%	-21%
CC(C)Cc1ccc(C(C)CC2=CCC(CN(C)C)C2=O)cc1 (stereo not given)	-1%	45µM*	x	u	2%	8%
O=[N+]([O-])c1ccc(O/N=[N+](\[O-])N2CCN(c3ccccc3)CC2)c([N+](=O)[O-])c1	-7%	32µM*	x	x	x	x
O=C(Nc1ccccc1)c1cccc(N2C(=O)C3C4C=CC(C5CC45)C3C2=O)c1 (stereo not given)	3%	18%	5%	0%	-11%	21µM*
CCOC(=O)c1cc2sc(C)cc2n1CCCN1C(=O)c2ccccc2C1=O	-3%	4%	-4%	0%	-7%	u
CCOC(=O)c1cc(-c2ccccc2)sc1NC(=O)COC(=O)c1cccc(S(N)(=O)=O)c1	-3%[57.1 µM]	8%[57.1 µM]	0%	1%	-3%	-19%
COc1ccc(CC(=O)Nc2nc(-c3cc(OC)ccc3OC)cs2)cc1	-17%[57.1 µM]	29%[57.1 µM]	0%	0%	-20%	12µM*
O=C(CSc1nc2c([nH]c3ccccc32)c(=O)n1-c1ccc(F)cc1)NC1CCCCC1	-2%[57.1 µM]	6%[57.1 µM]	x	1%	-1%	x
CC(=O)N1CCN(/[N+]([O-])=N/Oc2ccc([N+](=O)[O-])cc2[N+](=O)[O-])CC1	-4%	10µM*	x	x	x	x
Cc1ccsc1CN(C(=O)c1oc2ccc(F)cc2c1C)C1CCS(=O)(=O)C1 (stereo not given)	1%	30%	x	5%	-7%	u
COc1ccc(-n2cc(C(=O)OCc3ccc(F)c(F)c3)c3ccccc3c2=O)cc1	-5%[57.1 µM]	-2%[57.1 µM]	x	-1%	15%	x
CCc1ccc(NC(=O)N(CCN2CCOCC2)Cc2ccc3c(c2)CCCN3CC)cc1	2%	-5%	2%	3%	16µM*	u
NS(=O)(=O)c1ccc(Cc2ncc(C(F)(F)F)cc2Cl)s1	-6%	-11%	-3%	12%	u	21µM*
Cc1cccc(N2C(S)=C(C#N)C(=O)NC2c2ccco2)c1 (stereo not given)	-4%	-35%	6%	3%	-5%	-4%
CC1CCN(S(=O)(=O)c2ccc3nc(NCc4ccccc4)ccc3c2)CC1	3%[57.1 µM]	13%[57.1 µM]	x	0%	-15%	16µM*
Cc1ccc(/C=C2\SC(=S)N(CCCC(=O)Nc3cccnc3)C2=O)cc1	-2%	2%	0%	-2%	u	12µM*
SMILES	TrxR1 substrate	TrxR1 inh	GALK inh	Nrf2 activator	A549 tox	Nrf2 block
COc1ccc(Br)cc1[C@H]1[C@H]2C=CC[C@@H](C)[C@@H]2C(=O)N1Cc1ccccc1	10%[57.1 µM]	-8%[57.1 µM]	-4%	-1%	-17%	21µM*
CCCCN1C(=O)c2ccc(C(=O)OCC(=O)NCCc3ccc(S(N)(=O)=O)cc3)cc2C1=O	7%[57.1 µM]	15%[57.1 µM]	x	-1%	-20%	3%
CCOc1ccc(C(=O)N/N=C(\c2ccccc2)c2ccccn2)cc1	-6%	0%	-1%	8%	u	21µM*
Clc1ccc(OCCn2c(-c3ccco3)nc3ccccc32)cc1	11%	u	0%	3%	2%	u
Cc1ccc(N(C)C(=O)N2CCN(S(=O)(=O)c3ccc(C)cc3)CC2)cc1	-4%	4%	1%	4%	-2%	-25%
Cc1c(Cl)cccc1NC(=O)CCS(=O)(=O)c1cccc2nsnc12	1%	-32%	x	2%	-8%	10%[9.27 µM]
CN(c1ccc(OCC(=O)N2CCN(c3ccc(F)cc3)CC2)cc1)S(=O)(=O)c1cccs1	-2%	-4%	-1%	3%	-5%	u
CCN(CC)S(=O)(=O)c1ccc(N2CCN(c3ccccc3O)CC2)nc1	0%	5%	-2%	2%	-1%	18µM*
CCc1nc(NCc2ccccn2)c2oc3ccccc3c2n1	-6%	-10%	3%	0%	-12%	9.2µM*
O=C(Nc1cccc(-c2nnc(-c3ccco3)o2)c1)c1ccccc1	1%[57.1 µM]	1%[57.1 µM]	-2%	2%	2%	u
CSc1nn(Cc2cccc(Cl)c2)c(N(C(C)=O)C(C)=O)c1S(=O)(=O)c1ccccc1	2%	-13%	x	0%	-4%	u
NC1=NC(=O)/C(=C\c2ccco2)S1	-4%	40µM*	-1%	u	-5%	-11%
COc1ccc(CN2CCN(C(=O)c3cc(OC)c(OC)c(OC)c3)CC2)cc1OC	-3%	13%	-3%	-1%	-12%	15%
CCCCc1nc(S(=O)(=O)c2ccc(Cl)cc2)c(N2CCOCC2)o1	0%[11.4 µM]	1.6µM*	1%	-1%	-9%	7%
CCCCOCCCNC(=S)Nc1ccc(S(=O)(=O)N2CCOCC2)cc1	-8%	u	12%	2%	3%	-27%
O=S(=O)(NCC(c1cccs1)S(=O)(=O)c1ccccc1)c1ccc(F)cc1 (stereo not given)	-15%[57.1 µM]	13µM*	x	u	4%	x
O=C(c1ccc(CNS(=O)(=O)c2ccccc2)cc1)N1CCN(Cc2ccccc2)CC1	8%	12%	2%	0%	-15%	13µM*
COc1cccc(CCn2c(N)cc(=O)[nH]c2=S)c1OC	-3%	-12%	x	x	9%	-11%
